Screening results as filed in PubChem BioAssay.
HSF1 inhib: HSF1 inhibitors in luciferase reporter cells, primary screen, cell-based, NIH3T3, luminescence; NIH3T3-HGL HSE-luciferase, MG132-induced, luminescence 8 h; active compounds read low; AID 2098, 2009; 300,000 compounds, 0.77% hits; activity change, negative = inhibition, % at 7.5 µM (by protocol);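 active = more than half of replicate wells show activity change below -50%, luminescence cut by over half; inconclusive = some wells, but at most half, below -50%; inactive = no replicate well below -50%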;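 also: luciferase reports HSF-1 transcriptional activity via heat shock element; 0% = median of DMSO wells and -100% = zero luminescence signal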
EBV LMP1 NFkB: EBV LMP1-driven NF-kappaB luciferase reporter inhibitors, primary screen, cell-based, luminescence, single point | 350,000 compounds, 0.69% hits | inhibition, % at 12.5 µM | LMP1-induced NF-kappaB luciferase reporter cells; in the data active = inhibition above about 41%; inconclusive = no clear call, values can overlap the other calls;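 also: 0% = neutral control wells and 100% = reference inhibitor control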
LGR2 inh: inhibitors of bursicon-induced LGR2 CRE-luciferase signal, primary screen, cell-based, HEK293, CRE-luciferase reporter, bursicon stimulation. Drosophila bursicon receptor LGR2 (rickets). bursicon-stimulated, 4 h. inhibition, % at 9.99 µM. 380,000 compounds, 0.35% hits. AID 720647, 2013;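 active = drop in luminescence signal, shown as inhibition above about 50% in the replicate tests, limit read from the data, passing the limit was not always enough; inconclusive = probably only some replicates passing the limit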;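 also: agonist challenge used bursicon conditioned medium at about half maximal strength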
TROY NFkB inh: inhibitors of TROY-driven NF-kB signaling, primary screen, Q293 LMP1-TROYcd cells, NF-kB luciferase, uHTS; Q293 LMP1-TROYcd NF-kB luciferase reporter, 4 h; 360,000 compounds, 0.98% hits; inhibition, % at 10 µM;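 active = compounds whose plate-normalised and pattern-corrected inhibition of the luciferase reporter signal at the single screening dose is 50% or more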
HSF-1 act: HSF-1 activators, primary screen, NIH3T3-HGL cells, MG132 stress, luminescence, single point. 300,000 compounds, 1.7% hits. NIH3T3-HGL HSF-1 luciferase reporter, 8 h; 100% = twice DMSO control signal. activation, % at 9 µM;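 active = mean replicate activation of at least 50% with a set share of replicates each reaching 50%; inconclusive = only one of those two conditions met; inactive = mean below 50% and too few replicates reaching it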;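 also: 0% = median of the neutral control wells and 100% = twice that signal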
TWEAK-Fn14 inh: inhibitors of TWEAK-Fn14 signaling, primary screen, luciferase reporter cells, uHTS | TWEAK-stimulated Fn14 reporter cells, luciferase luminescence, 8 h | inhibition, % at 10 µM | 360,000 compounds, 2% hits | AID 1159606, 2016; in the data active = inhibition above about 50%
* hit, by the source's call; ? = inconclusive; . = not tested or not shown. Hits are enriched below; roughly 3.6% of the tested compounds scored in any of these assays.

SMILES | HSF1 inhib | EBV LMP1 NFkB | LGR2 inh | TROY NFkB inh | HSF-1 act | TWEAK-Fn14 inh
O=C(NC1CCC1)[C@@H]1[C@@H](CO)[C@@H]2Cn3c(cccc3=O)[C@H]1N2CC1CCCCC1 | . | . | -10 | . | . | .
Cc1ccc(C(=O)c2c(C)oc3c2C(=O)C(=O)c2ccccc2-3)cc1 | 16 | 46* | . | 29 | 14 | 54*
Oc1c(Br)cc(Br)cc1C=Nc1cccc2ncccc12 | 37 | -1 | 8 | -4 | 62* | 20
CN(C)Cc1cc(C(C)(C)C)cc(N2CCOCC2)c1O | . | 68* | -4 | -2 | . | 5
CC(C)OP(=O)(Nc1cccc2ccccc12)OC(C)C | 4 | 6 | 7 | 6 | -1 | 10
Cc1ccc(NC(=O)C2Cc3ccccc3CN2C(=O)c2ccco2)cc1S(=O)(=O)N(C)C (stereo unspecified) | -44 | -3 | -14 | 72* | -49 | 9
C[C@H](NC(=O)C[C@@H]1CC[C@H](NC(=O)Cc2ccccn2)[C@@H](CO)O1)c1ccccc1 | . | . | 2 | . | . | .
O=C(COC(=O)CNC(=O)c1ccccc1F)Nc1cccnc1Cl | -77* | 0 | ? | -4 | -81 | -8
COc1ccc(OCC(=O)NC2CC(C)(C)NC(C)(C)C2)cc1 | -44 | 6 | . | 63* | -41 | 65*
O=C(Cc1ccc(Br)cc1)N1CCc2ccccc2C1 | 69 | -15 | -29 | -30 | 98* | -9
O=C(O)c1ccc(N/N=C/C2=C(N3CCOCC3)C(=C\c3ccccc3)/CC2)cc1 | -60* | 1 | -8 | 9 | -71 | 2
Cc1ccc2nc(Cl)c3nnnn3c2c1 | 15 | -13 | . | 84* | -3 | -16
COc1ccc(NC(=O)N(C)C[C@@H]2OCCCC[C@H](C)Oc3ccc(NC(=O)CCCN(C)C)cc3C(=O)N([C@H](C)CO)C[C@@H]2C)cc1 | . | . | -1 | . | . | .
Cc1cn([C@H]2C[C@H](O)[C@@H](CNC(=O)[C@H](N)Cc3cn(COCc4ccccc4)cn3)O2)c(=O)[nH]c1=O | . | 7 | 14 | -18 | . | 51*
CCCCCCCCC(c1nc2ccccc2[nH]1)N1CCN=C1c1cc2ccccc2[nH]1 (stereo unspecified) | . | . | 80* | -5 | . | 13
Cc1ccc(N=Nc2c(C)[nH]n(C(N)=S)c2=O)cc1 | -6 | -37 | 0 | -28 | 0 | 15
Cc1ccc(CNc2ccc3c(c2)ncn3C)cc1 | -3 | -14 | -21 | 25 | 7 | 45
CCC(=O)N1C[C@@H](C)[C@@H](OC)CN(C)C(=O)c2ccc(NC(=O)Nc3ccccc3)cc2OC[C@@H]1C | . | . | 0 | . | . | .
COc1cc(OC)c(-c2c3cc(O)c(=O)cc-3oc3cc(O)c(O)cc23)cc1OC | . | 22 | 25 | 8 | . | 62*
CC(C)OCCCn1c(SCC(=O)N2CCCC2=O)nc2ccccc2c1=O | -4 | 0 | -22 | -25 | -18 | 1
CC(C)(C)SCCNC(=O)/C=C/c1ccc(F)cc1 | 9 | 14 | -39 | -34 | 6 | -18
Cc1ccc(S(=O)(=O)N2CCCCC2)cc1NCC(=O)Nc1ccc(Br)cc1F | . | -1 | 12 | 53* | . | 80*
Cc1cc2nc(-c3ccc(SCc4ccc(C(=O)O)cc4)nc3)[nH]c2cc1C | 8 | -45 | -41 | 52* | 16 | 22
CC(CSc1nc2ccccc2s1)Cn1c(N2CCCC2)nc2c1c(=O)[nH]c(=O)n2C (stereo unspecified) | 22 | 0 | . | 21 | 56* | -9
COc1ccc(-n2cnc3sc(-c4ccccc4)cc3c2=O)cc1 | 25 | -35 | -80 | -80 | ? | 1
O=C(C[C@@H]1CC[C@H]2[C@@H](COC[C@@H](O)CN2C(=O)Cc2ccccc2)O1)NC1CCCC1 | . | . | -5 | . | . | .
O=C1CCCC2=C1C1(CCCC1)N=C(Nc1nc3ccccc3o1)N2 | . | . | -3 | -23 | . | 0
CCN(Cc1ccccc1)C(=O)C1CCN(Cc2ccc(SC)cc2)CC1 | -1 | 5 | 2 | -3 | -11 | -7
CCC(=NCc1ccccc1)c1c(C(F)(F)F)[nH]n(-c2nc3ccccc3s2)c1=O | 3 | 5 | . | -63 | 10 | 41
